We go through 40 molecules from PubChem BioAssay (Tox21).

Results filed as inconclusive are left out. Values without a mark were called inactive. The source made the active and inactive calls. The call rests on the fitted dose curve; in most records, active means well fitted activation curve with a large enough effect in the signal ratio in the repeat runs (not every such curve was filed as active); inconclusive means weak or mixed curves; inactive means flat fitted curve, though single readings scatter; the % refers to the signal ratio.
On the % scale 0 is the no-effect control and ±100 the full control effect.

A short description of this test: qHTS assay to identify small molecule agonists of the TGF-beta/Smad signaling pathway (AID 1346859). The conditions noted are these: SBE-bla HEK293T, TGF-beta/Smad beta-lactamase reporter, 5 h; series mostly up to 76.8 µM; activation: at the top concentration. From the text:
U.S. Tox21 Program National Center for Advancing Translational Sciences [NCATS] NIH Chemical Genomics Center [NCGC] U.S. Environmental Protection Agency [EPA] National Institutes of Environmental Health Sciences [NIEHS] National Toxicology Program [NTP] U.S. Food and Drug Administration [FDA] Tox21 Assay Overview: Transforming growth factor beta (TGF-beta) superfamily consists of a large number of structurally related dimeric proteins that act as hormones or local mediators in regulating a wide range of biological functions. This superfamily includes TGF-betas themselves, the bone morphogenetic proteins (BMPs) and the activins. These ligands induce oligomerization of serine/threonine receptor kinases and phosphorylate the cytoplasmic signaling molecules of Smad protein family. CellSensor SBE-bla HEK 293T cell line (Life Technologies, Carlsbad, CA), responsive to TGF-beta was used to screen Tox21 10K compound library for identification of agonists/antagonists of the Smad signaling pathway. This cell line contains a beta-lactamase reporter gene under control of the Smad binding element (SBE) stably integrated into HEK 293T cells.
Tox21 Assay Protocol Summary: SBE-bla HEK 293T cells were dispensed at 4,000/well in 6 uL of assay medium into black wall/clear-bottom 1536-well plates using a Multidrop Combi (ThermoFisher Scientific, Waltham, MA) dispenser. After the assay plates were incubated at 37 C and 5% CO2 for an overnight, 23 nL of compounds dissolved in DMSO, positive controls or DMSO only was transferred to the assay plate by a Pintool station (Kalypsys, San Diego, CA). The assay plates were incubated at 37 C and 5% CO2 for 5 hr. One uL of LiveBLAzer B/G FRET substrate (Life Technologies) was added using a Flying Reagent Dispenser (Aurora Discovery, San Diego, CA) and the plates were incubated at room temperature for 2 hr. Fluorescence intensity (405 nm excitation, 460 nm and 530 nm emissions) was measured using an Envision plate reader (PerkinElmer, Shelton, CT).
Background: Quantitative high-throughput screening tests each substance at several concentrations.
In the case of `C=C(C)C(=O)O[C@H]1C[C@@H]2CC[C@@]1(C)C2(C)C`, the molecule was classed as inactive.
For the molecule `O=C(O)c1ccc(C(=O)O)cc1`, the result was inactive.
Regarding `CCCCCC/C(C=O)=C\c1ccccc1`, the molecule was called inactive.
`O=C(CC(C(=O)OC1CCCCC1)S(=O)(=O)O)OC1CCCCC1` (stereo not given): the “activation” value was 1.47%.
Regarding `O=S(=O)(O)c1ccc2ccccc2c1`, the molecule was classed as inactive.
In the case of `C#CCN(C)Cc1ccccc1`, the molecule was called inactive.
Turning to `O=C(O)c1ccccc1C(c1ccc(O)cc1)c1ccc(O)cc1`, the “activation” value was 5.73%.
As to `OCc1cccnc1`, the molecule was called inactive.
Turning to `O=S1(=O)CC=CC1`, the molecule was called inactive.
With `OC[C@H]1O[C@@](CO)(O[C@H]2O[C@H](CO)[C@@H](O)[C@H](O)[C@H]2O)[C@@H](O)[C@@H]1O`, the call was inactive.
The same measure, in the same setting: the value for `Fc1ccc(Br)cc1` was “inactive”; that for `CCc1cccc(C)c1N` was “inactive”; that for `C=CCNC(N)=S` was “inactive”.
The same measure, in the same setting: under `ON=C1CCCCC1` stands “inactive”.
On to `CC(C)(C)[C@@H](O)[C@@H](Cc1ccc(Cl)cc1)n1cncn1`, for which the “activation” value was -16.1%.
Consider `C[C@H]1C[C@@H]2[C@H]([C@@H](O)C[C@@]3(C)[C@H]2CC[C@]3(O)C(=O)CO)[C@@]2(C)C=CC(=O)C=C12`, for which the outcome was inactive.
Still for that read-out and setting: the value for `CC(C)CC(=O)CC(C)C` was “inactive”; that for `CCCCC(CC)COC(=O)CS` (stereo not given) was “inactive”; that for `c1ccc2c(c1)ccc1ccccc12` was “inactive”.
The same measure, in the same setting: under `c1ccc(OCCOc2ccccc2)cc1` stands “inactive”.
The same measure, in the same setting: under `C=C(C)C(=O)Nc1ccc(Cl)c(Cl)c1` stands “inactive”.
Take `CC(C)c1ccc(S(=O)(=O)O)cc1`: the molecule was called inactive.
Turning to `C[Si](O[Si](C)(C)C)O[Si](C)(C)C`, the molecule was classed as inactive.
Still for that read-out and setting: the value for `CC(C)(N)CO` was “inactive”; that for `c1c[nH]cn1` was “inactive”.
On the same count and under the same terms, under `O=C(O)c1cc(=O)c2c(OCC(O)COc3cccc4oc(C(=O)O)cc(=O)c34)cccc2o1` stands “inactive”; under `CCCCCCCCCCCCS`, “inactive”.
Take `C#C[C@]1(O)CC[C@H]2[C@@H]3CCC4=CC(=O)CC[C@@H]4[C@H]3CC[C@@]21C`: the “activation” value was -2.96% [at 35.3 µM].
For `C=C(C)C(=O)OCCOCCOCCOC(=O)C(=C)C`, the call was inactive.
Same read-out and setting: under `Cc1cccc(O)c1` stands “inactive”.
Consider `Cc1cnc(C(=O)NCCc2ccc(S(=O)(=O)NC(=O)NC3CCCCC3)cc2)cn1`, for which the “activation” value is -6.49% [at 35.3 µM].
Take `OCCOCCOCCO`: the molecule was classed as inactive.
Take `O=C(O)c1cc(O)c(O)c(O)c1`: the outcome was inactive.
Same read-out and setting: under `CCC(O)OCCCOC` (stereo not given) stands “inactive”; under `N[C@@H](Cc1cc(I)c(Oc2cc(I)c(O)c(I)c2)c(I)c1)C(=O)O`, “inactive”.
The same measure, in the same setting: under `CC1=C(C)S(=O)(=O)CCS1(=O)=O` stands “inactive”; under `CC(O)COCC(C)O` (stereo not given), “inactive”.
Same read-out and setting: under `CCCCCC1=CCCC1=O` stands “inactive”.
Turning to `CC1CCC2CC1C2(C)C` (stereo not given), the molecule was called inactive.
The same measure, in the same setting: under `O=C(O)c1ccc2c(c1)C(=O)OC2=O` stands “inactive”.
